From PubChem BioAssay AID1259343 (VanderVen Lab, College of Veterinary Medicine, Cornell …, 2017) come the findings set out here.

What is called inhibition is the change of the read-out against control, counted positive when it falls.

About 2,900 (47%) of roughly 6,200 compounds were called active. So high a share suggests a set chosen from earlier hits. The list shows a part of the results. A number with no mark means an inactive call. Cut-off read from the data, not from the text of the source: active = inhibition above about 50%; inactive = the rest.

The assay can be described thus: Mycobacterium tuberculosis growth inhibition, primary screen (AID 1259343). The note with it: inhibition: at 10 µM, hits give high values; outcome: 10 uM.
In the case of `Cc1ccc(-n2c(Cl)c(Cl)nc(Cl)c2=O)cc1`, the inhibition was 102% (active).
On to `O=[N+]([O-])c1ccc(Cl)c(S(=O)(=O)Nc2ccc(F)cc2Cl)c1`, for which the inhibition is 78.2% (active).
In the case of `Cc1nc(COc2ccc3c(-c4ccccc4F)noc3n2)cs1`, the inhibition is 62.8% (active).
Under `O=C(Cc1cccc(Cl)c1)N1CCOC(COc2ccc(F)cc2)C1` (centres undefined) stands 11.7%; under `Cc1ccccc1CCC1CCCN(Cc2nnc(-c3ccco3)o2)C1` (centres undefined), 2.39%.
As to `CNC(=O)NC(=O)CCSC(C)c1nc(-c2ccc(C)c(F)c2)no1` (centres undefined), the inhibition is 91.8% (active).
Under `Cc1ccc(S(=O)(=O)Nc2nc(-c3ccc(F)c(F)c3)cs2)cc1` stands 80.1% (active).
Under `O=C(NCc1ccc(Cl)s1)c1ccc(Br)o1` stands -14.3%; under `COCc1ccc(CN2CCC(C(=O)Nc3cccc(-c4cccc(Cl)c4)c3)CC2)o1`, 62.3% (active); under `COCC(C)C1CCN(C(=O)CC23CC4CC(CC(C4)C2)C3)CC1` (centres undefined), -13.6%.
To `c1cc2c(cc1[C@H]1OC[C@H]3[C@@H]1CO[C@H]3c1ccc3c(c1)OCO3)OCO2` belongs 49%; to `O=C(CSc1nnc(SCC(=O)c2cccs2)s1)c1cccs1`, 96.8% (active); to `Cc1cc2nn(-c3ccc(C(C)C)cc3)nc2cc1N`, 14.7%.
Turning to `CN(C1CCCCC1)S(=O)(=O)N1CCN(c2cccc(F)c2C#N)CC1`, the inhibition is 10.2%.
Under `COc1ccc(C23CC4CC(CC(C(=O)O)(C4)C2)C3)c(F)c1` stands 21.2%; under `Brc1ccc(OCCOc2cccc(-n3cnnn3)c2)cc1`, 69.1% (active).
To `COc1ccc(OCc2nc(CSCc3ccc(F)cc3)cs2)cc1` belongs 50.8% (active).
Under `O=C(CCc1nnc(CCC2CCCCC2)o1)NCCc1cccnc1` stands 41%.
`CCOc1ccc(Cl)cc1CNc1nnnn1C`: the inhibition is -8.06%.
To `NC(=S)Nc1nc2ccccc2s1` belongs 89.5% (active); to `N#Cc1cccc(CN2CCN3C(C(=O)Nc4ccc(-n5cccc5)cc4)=COC3=NC2=O)c1`, 29.2%.
To `COC(=O)C(C)OC(=O)c1c[nH]c2cc(Br)c(Br)cc12` (centres undefined) belongs 24.9%; to `Cc1ccc(OCCN(C)Cc2nc(COc3ccccc3)no2)cc1`, 80% (active); to `COCCNC(=O)Cc1cc(-c2cc3ccccc3o2)on1`, 34.7%.
Under `COc1ccc(Cl)c2sc(N(CCCN(C)C)C(=O)Cc3ccccc3)nc12` stands 69.2% (active); under `O=C(c1cc2cc(Cl)ccc2o1)N1CCN(S(=O)(=O)c2ccccc2Cl)CC1`, 42.3%.
For `CCc1ccc(CN(C)Cc2nc(-c3cccc(Cl)c3)no2)nc1`, the inhibition is 24.1%.
Under `CCc1ccc(CN(C)C(=O)c2cc(COc3ccc(OC)cc3Cl)on2)nc1` stands 73% (active).
Under `C=CCN(c1ccccc1)S(=O)(=O)c1ccc(Br)cc1Cl` stands 27.3%; under `O=c1c(-c2cccc(Br)c2)[n+]([O-])c2ccccc2n1O`, 5.77%.
To `CCCC1=NN(c2nc3ccccc3s2)C(=O)C1C(C)=Nc1ccc(C(=O)OCC)cc1` (centres undefined) belongs 98.8% (active); to `COc1ccc(-c2ccc(C(=O)N3CCC(C(N)=O)C3)c(F)c2)cc1` (centres undefined), 69.6% (active).
On to `O=C(Nc1ccc(-c2cscn2)cc1)C1CCCN(C(=O)Cc2ccccc2F)C1` (centres undefined), for which the inhibition was 33.2%.
To `C=CCNC(=S)NN=C1CCCCc2ccccc21` belongs -17.9%; to `CC(C)(C)c1nnc(NC(=O)c2cc(C(F)(F)F)cc(C(F)(F)F)c2)s1`, 96% (active); to `CNc1nnc(SCc2sc3ccccc3c2Cl)s1`, 48.5%.
To `O=C(/C=C/c1ccc(O)cc1)c1ccccc1O` belongs 47.6%; to `O=C1N=C2OC=C(C(=O)Nc3ccc(-n4cccc4)cc3)N2CCN1`, 89.4% (active).
To `S=C(Nc1ccc(-n2cnnn2)cc1)NC1CC2CCC1C2` (centres undefined) belongs 103% (active); to `Cc1ccc(-c2ccc(=O)n(Cc3ccccc3F)n2)cc1`, 28.8%; to `c1ccc(Nc2ccc(OCc3nn[nH]n3)cc2)cc1`, 10.5%.
As to `O=S(=O)(Nc1ccc(Br)cn1)c1ccc(Cl)cc1`, the inhibition is 77.7% (active).
With `Nc1nc(COc2ccc(Cl)cc2Cl)cs1`, the inhibition was 87.6% (active).
Under `CNC(Cc1ccc(Br)cc1)Cc1ccc(Br)cc1` stands 68.1% (active); under `Cc1c(-c2cccc(NC(=O)Nc3ccccc3)c2)nc2ncccn12`, 18.8%.
To `CC(C)CCc1nc(N2CCNCC2)c2cnn(-c3cccc(Cl)c3)c2n1` belongs 41.8%; to `O=c1oc2c(-c3ccc(Br)cc3)cc(O)cc2s1`, 48.6%; to `C(=Nn1c(-c2ccc3c(c2)OCCO3)csc1=NCCc1ccccc1)c1ccccn1`, 30.9%.
To `S=C(SC1OCCOC1SC(=S)N1CCOCC1)N1CCOCC1` (centres undefined) belongs 99.8% (active).
As to `Cc1cc(=O)[nH]c(-n2nc(C)cc2NC(=O)c2ccc(C)c(C)c2)n1`, the inhibition is 100% (active).
For `CCOc1cccc(-c2cnc(NC(C)=O)cn2)c1`, the inhibition was 23.7%.
Under `Cc1cc(OCC2CN(C(=O)COCc3ccccc3)CCO2)ccc1Cl` (centres undefined) stands 50.5% (active).
To `O=C(NCCc1ccc(Cl)cc1)N1CCN(c2ccccc2)CC1` belongs 13.3%.
In the case of `O=C(c1cc(COc2ccc(-n3cncn3)cc2)on1)N1CCCCO1`, the inhibition entry is “inactive”.
To `Cc1cc(C(C)(C)CC(C)(C)C)ccc1OCCOCC[N+](C)(C)Cc1ccccc1` belongs 87.5% (active); to `Cn1nnnc1SCC(=O)Nc1ccc2oc3ccccc3c2c1`, 36.7%; to `Cc1nc(-c2c[nH]c(C(=O)N(C)C3CCC(C)CC3)c2)cs1` (centres undefined), 29.5%.
To `O=C1c2sc3nnc(-c4ccccc4)c(=O)n3c2C(=O)N1c1cccc(Cl)c1Cl` belongs 90.4% (active).
On to `COc1cccc(-n2cc(CN(C)Cc3cccc4nonc34)cn2)c1`, for which the inhibition was 83.4% (active).
`CCCC(C)NC(=O)Cn1cnc2cc(F)ccc2c1=O` (centres undefined): the inhibition is 86.9% (active).
To `Cc1cc(=O)[nH]c(-n2nc(-c3cccs3)cc2NC(=O)C2CC2)n1` belongs 2.59%; to `COc1cc(C(C)=O)ccc1Oc1cnccn1`, 3.02%; to `O=C1CC(Nc2ccc3c(c2)OCCCO3)C(=O)N1CCc1ccccc1F` (centres undefined), 53.9% (active).
With `Fc1ccccc1CCNc1ncnc2ccc(Cl)cc12`, the inhibition is 60.7% (active).
On to `O=c1[nH]c(=S)[nH]c(O)c1N=Nc1ccc2c(c1)OCCO2`, for which the inhibition is 38.2%.
As for `Cc1cccc(NC(=O)c2cc(Oc3ccc([N+](=O)[O-])cc3F)n(C)n2)c1`, the inhibition is 35.6%.
For the compound `CCOC(=O)c1c(NC(=O)CCl)sc(C(=O)OC)c1CC(=O)OC`, the inhibition is -17.1%.
To `O=c1oc(-c2ccco2)nc2ccc(Br)cc12` belongs 41.6%; to `O=C(NCC1CCCC1)n1ccnc1`, 79.2% (active).
Under `COc1cccc(CC(=O)Nc2ccc3c(c2)CCC3)c1` stands -43.3%.
As for `Brc1ccc2c(c1)C1CC(c3cccs3)=NN1C(c1cccnc1)O2` (centres undefined), the inhibition is 97.9% (active).
Under `Cn1ncc(NCc2ccc(-c3ccc4c(c3)CCO4)cc2)c(Cl)c1=O` stands 68.8% (active).
Under `O=C(Nc1cnc(-c2ccccc2)nc1)C1CCCC1` stands 48.4%; under `CCCc1nc(C(=O)N2C[C@H]3CC=CC[C@H]3C2)cs1`, 58.6% (active).
To `O=[N+]([O-])c1ccc(C=NNc2ccnc3cc(Cl)ccc23)o1` belongs 99.4% (active); to `CN(CC(O)c1ccccc1F)C(c1ccccc1)c1ccccc1` (centres undefined), -46%; to `Cc1noc(-c2cccs2)c1C(=O)NCCOc1ccccc1`, -3.83%.
Regarding `CC1NC(=S)N(c2ccc(-c3cn4ccsc4n3)cc2)C1=O` (centres undefined), the inhibition was 46.5%.
As to `CCN1CCc2c(sc(NC(=O)C3CC3)c2-c2nc3ccccc3s2)C1`, the inhibition is 36%.
In the case of `NC(=N/N=C\c1ccc(Cl)cc1)N/N=C\c1ccc(Cl)cc1`, the inhibition was 101% (active).
Under `C=CCN=c1scc(-c2ccccc2F)n1N=Cc1ccc2c(c1)OCCO2` stands 9.72%; under `O=S(=O)(Nc1ccc(Br)cc1)c1ccc(Br)s1`, 96.8% (active); under `Cc1ccccc1CC1(CO)CCCN(C(=O)CCC(F)(F)F)C1` (centres undefined), 29.1%.
To `c1ccc(CSc2ncnc3c2nnn3Cc2ccccc2)cc1` belongs -43.1%; to `CCOC(=O)Cc1csc(NC(=O)c2csc(-c3cc4ccccc4[nH]3)n2)n1`, 65.7% (active); to `CCc1ccc(N2C(=O)C3N=NN(Cc4ccc(C)cc4)C3C2=O)cc1` (centres undefined), 60.1% (active).
For the compound `COc1ccc(OCCSc2nnc(-c3ccc(OC)c(OC)c3)o2)cc1`, the inhibition was 91.1% (active).
Under `CC(NS(=O)(=O)c1ccccc1C#N)c1ccc(-n2ccnc2)cc1` (centres undefined) stands -48.9%; under `C=CCOc1cccc(C2c3c(oc4ccc(C)cc4c3=O)C(=O)N2c2nccs2)c1` (centres undefined), 1.57%; under `CC(C)c1ccc(Oc2ccc3nnnn3n2)cc1`, 55.6% (active).
Under `COC(=O)c1ccc(C=CC(=O)c2ccc(OC)cc2)cc1` stands 47.6%.
To `O=C(Cc1csc(NC(=O)NC2CCCCC2)n1)Nc1ccc(Oc2ccccc2)cc1` belongs -2.63%; to `O=C(NN=Cc1ccc(O)cc1)c1cc(C23CC4CC(CC(C4)C2)C3)[nH]n1`, 16.7%.
For `COC(=O)c1cc(-c2cc3ccccc3o2)on1`, the inhibition is 99.1% (active).
To `Cc1ccn(C(=O)Cc2csc(-c3ccccn3)n2)c(=NC2CCCCC2)c1` belongs -7.81%.
Under `COc1cccc(-c2ccc(=O)n(Cc3cccc(F)c3)n2)c1` stands 22.1%.
To `O=C(CC1CCCCC1)NCc1ccn(-c2ccccc2F)n1` belongs 25.1%.
With `CCCn1c(=O)c2c(nc3n2CCCN3Cc2ccccc2)n(C)c1=O`, the inhibition is 33.4%.
As to `O=c1ccn(CCOc2cc(Cl)cc(Cl)c2)c(Cl)c1`, the inhibition is 53.2% (active).
To `CSc1nc(NCC(C)C)c2cnn(CCNC(=O)CC(C)C)c2n1` belongs -2.36%; to `CCCc1cnc(-c2cnc3ccccc3c2)nc1`, 15.5%.
Regarding `COCCNC(=S)NN=Cc1cccs1`, the inhibition was 38.1%.
Under `CCOC(=O)c1cnc(SCc2ccc(Cl)cc2)nc1N` stands 89.2% (active); under `O=C(CSc1ncnc2sc3c(c12)CCC3)N1CCCC1`, 18.6%.
